Screening results as filed in PubChem.
In the library only some 3.1% were active in any assay of this set; here they are far more common.
VDR inh = Inhibitors of the vitamin D receptor (VDR): qHTS; Vitamin D3 receptor (Homo sapiens), P11473; 400,000 tested, 0.93% active; AID 504847, 2011; Potency, µM, for inactives: max response, negative = inhibition, actives largely listed as inhibitors; VDR-SRC2-3 peptide fluorescence polarization, 2 h; also: potency is read from the fitted curve at half-maximal effect; % is scaled to controls: 0 for no effect and ±100 for the full control effect
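Fluorescence polarization assay of small-molecule disruption of VDR binding to coregulator peptide SRC2-3. Compounds and controls pin-transferred, then read after 2 h incubation at ambient room temperature.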
PI4K2A inh = qHTS for small molecular inhibitors of PI4K2A | purified PI4K2A, ADP-Glo luminescence, 1 h; active compounds read low | activity change, negative = inhibition, % at 76.9 µM | 420,000 tested, 0.13% active; in the data active = activity change below about -50%; inconclusive = mostly about -30% to -49%;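 also: -100% = wells without enzyme as full effect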
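ADP-Glo luminescence measured ADP generated by PI4K2A enzyme (4 ug/mL before mixing) with 1.2 mM PI substrate (pre-mix) and 300 microM ATP (pre-mix). Tris pH7.5 buffer with MgCl2, Triton X-100; 1 h reaction at ambient temperature.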
GLS inhibitor = qHTS for Inhibitors of Glutaminase (GLS); AID 624170, 2012; Glutaminase kidney isoform, mitochondrial (Homo sapiens), O94925; GLS enzymatic activity, qHTS titration; Potency, µM (top dose mostly 45.5 µM), inactives show top-dose activity change, negative = inhibition, most hits filed as inhibitors; 410,000 tested, 0.21% active; also: potency is read from the fitted curve at half-maximal effect; % is scaled to controls: 0 for no effect and ±100 for the full control effect
Target sequence (O94925 whole entry, looked up, canonical isoform): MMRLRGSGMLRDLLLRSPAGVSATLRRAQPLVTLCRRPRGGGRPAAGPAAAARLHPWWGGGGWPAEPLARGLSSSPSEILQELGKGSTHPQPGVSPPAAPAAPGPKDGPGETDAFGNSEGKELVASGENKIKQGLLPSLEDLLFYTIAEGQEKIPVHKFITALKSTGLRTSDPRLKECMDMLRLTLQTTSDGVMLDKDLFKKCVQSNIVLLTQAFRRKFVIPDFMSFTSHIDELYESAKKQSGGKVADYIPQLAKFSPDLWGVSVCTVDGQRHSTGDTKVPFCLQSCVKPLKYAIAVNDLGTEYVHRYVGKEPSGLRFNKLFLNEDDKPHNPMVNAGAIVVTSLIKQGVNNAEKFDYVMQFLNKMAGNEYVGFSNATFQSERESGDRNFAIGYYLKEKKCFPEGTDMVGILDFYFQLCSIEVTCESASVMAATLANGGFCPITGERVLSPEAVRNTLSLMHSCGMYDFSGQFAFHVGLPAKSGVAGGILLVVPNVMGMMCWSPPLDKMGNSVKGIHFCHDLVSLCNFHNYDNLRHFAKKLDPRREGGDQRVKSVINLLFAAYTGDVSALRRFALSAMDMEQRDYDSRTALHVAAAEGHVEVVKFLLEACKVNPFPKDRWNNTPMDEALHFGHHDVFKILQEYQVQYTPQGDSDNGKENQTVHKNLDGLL
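Coupled fluorescence readout: glutamate oxidase/HRP/Amplex Red detect glutamate formed by hKGA from L-glutamine (1 mM solution added). Buffer 45 mM KH2PO4 pH 8.2, 0.02% Tween-20; reads at t0 and 30 min RT.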
KAT2A inh = qHTS Assay for Inhibitors of GCN5L2; Histone acetyltransferase KAT2A (Homo sapiens), Q92830; GCN5L2 HAT assay, ThioGlo1 CoA-SH fluorescence; Potency, µM (doses to about 58.9 µM), for inactives: top-dose activity change, negative = inhibition, usual class: inhibitors; 390,000 tested, 0.21% active; also: potency is read from the fitted curve at half-maximal effect; % is scaled to controls: 0 for no effect and ±100 for the full control effect
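GCN5L2 (20 nM) in 50mM HEPES pH 7.5, 0.1mM EDTA, 0.01% Tween-20 preincubated 15 min with compounds at room temperature. Reaction started with H3(1-25) 75uM, acetyl-CoA 70uM, ThioGlo1 50uM; CoA-thiol fluorescence (Ex340/Em540) read at 0 and 20 min.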
PLK1 PBD inh = qHTS for Inhibitors of PLK1-PDB (polo-like kinase 1 - polo-box domain): Primary Screen | Serine/threonine-protein kinase PLK1 (Homo sapiens), P53350 | Plk1 PBD binding of FITC phosphopeptide, fluorescence polarization | Potency, µM, without a hit: max response, negative = inhibition, usual class: inhibitors | 360,000 tested, 2.8% active; also: potency is read from the fitted curve at half-maximal effect; series mostly up to about 57 µM; % is scaled to controls: 0 for no effect and ±100 for the full control effect; nearly all actives have a fitted effect of over 65% in size
USP1 UbRho = Inhibitors of USP1/UAF1: Hit Validation in Primary Assay | Ub-Rhodamine cleavage, fluorescence kinetic read | AID 540327, 2011 | shares compounds with VDR inh | 50 tested, 50% active | Potency, µM (top dose mostly 114 µM), inactives show at the top dose activity change, negative = inhibition, actives largely listed as inhibitors
VDR inh confirm = qHTS for Inhibitors of the vitamin D receptor (VDR): Hit Validation in Primary Screen. VDR-coactivator inhibition assay, qHTS confirmation. shares compounds with VDR inh. 840 tested, 89% active. Potency, µM, actives largely listed as inhibitors; also: potency is read from the fitted curve at half-maximal effect
VDR FP fluor = qHTS for Inhibitors of the vitamin D receptor (VDR): Hit Validation using a Fluorescein Assay; Potency, µM (series often up to 57.1 µM), inactives show at the top dose activity change, negative = inhibition, actives largely listed as inhibitors; AID 602200, 2012; VDR-coactivator binding, fluorescein fluorescence polarization; shares compounds with VDR inh; 840 tested, 48% active; also: potency is read from the fitted curve at half-maximal effect
VDR bla reporter = qHTS for Inhibitors of the vitamin D receptor (VDR): Hit Validation using a Beta-Lactamase Assay; shares compounds with VDR inh; VDR beta-lactamase reporter cells, FRET ratio; cells co-treated with VDR agonist LG190178; Potency, µM (series often up to 46.1 µM), inactives show at the highest dose activity change, negative = inhibition, actives largely listed as inhibitors; 840 tested, 23% active; also: potency is read from the fitted curve at half-maximal effect; % is scaled to controls: 0 for no effect and ±100 for the full control effect
VDR cytotox = qHTS for Inhibitors of the vitamin D receptor (VDR): Hit Validation using a Cytotoxicity Assay. cytotoxicity counter-screen, cell viability, qHTS. shares compounds with VDR inh. 840 tested, 18% active. Potency, µM (highest dose often 48.3 µM), for inactives: top-dose activity change, negative = cytotoxicity, most hits filed as cytotoxic;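 also: potency is read from the fitted curve at half-maximal effect; plate controls were DMSO for no effect and high-concentration cycloheximide for full effect; nearly all actives have a fitted effect of over 75% in size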
* = called active by the depositor; ? = inconclusive; nt = no result given. Unless noted, calls follow the shape of the dose curve; as a rule, active = well fitted curve in the direction sought with a large enough effect; inconclusive = small, poorly fitted or top-dose-only effect, or another doubt; inactive = no such curve, though single readings can be large; an effect the other way counts as inactive or inconclusive.

SMILES	VDR inh	PI4K2A inh	GLS inhibitor	KAT2A inh	PLK1 PBD inh	VDR inh confirm	VDR FP fluor	VDR bla reporter	VDR cytotox	others
CCOC(=O)c1c(C)oc2c1c1c(c3ccccc32)OCN(Cc2cccnc2)C1	?	-2	17%	-12%	4.7µM*	11*	7.9µM*	4%	?
CCOC(=O)/C(C#N)=C1/C(=O)N(Cc2ccccc2)c2ccccc21	28µM*	24	?	-24%	3.8µM*	3.4*	?	20%	25%
COc1ccccc1NS(=O)(=O)c1cc(NC(=O)COc2ccccc2)ccc1N1CCOCC1	-17%	0	2%	0%	-6%	nt	nt	nt	nt
COC1=C(C(=O)O)N2C(=O)[C@@H](NC(=O)C(N)C3C=CCC=C3)[C@H]2SC1 (some centres undefined)	nt	nt	0%	nt	nt	nt	nt	nt	nt
CC(C)C(=O)NNS(=O)(=O)c1ccccc1	-10%	0	1%	-7%	2%	nt	nt	nt	nt
NC(=O)CSc1oc(-c2ccco2)nc1S(=O)(=O)c1ccc(F)cc1	3%	5	-1%	-5%	-21%	nt	nt	nt	nt
O=C(CSc1nnc(-c2ccccc2)n1-c1ccc(Cl)cc1)Nc1ccccc1-c1ccccc1	nt	-3	nt	nt	nt	nt	nt	nt	nt
Cn1cnc([N+](=O)[O-])c1S(=O)(=O)Nc1ccccc1	-24%	-9	-9%	nt	-6%	nt	nt	nt	nt
Cc1ccc(S(=O)(=O)CCC(=O)c2cccc([N+](=O)[O-])c2)cc1	16µM*	31	-24%	-30%	3.8µM*	3.5*	3.2µM*	?	?
CCOc1ccc(/C=C/C(=O)c2cc(Br)ccc(=O)c2O)cc1	50µM*	-6	4%	-20%	?	13*	12%	10%	12%
COc1ccc(C2C(C#N)=C(N)Oc3cc(C)n(Cc4ccco4)c(=O)c32)cc1 (centres undefined)	?	-12	-2%	-2%	-28%	nt	nt	nt	nt
Cc1sc(NC(=O)c2ccccc2)c(C(=O)c2ccccc2)c1C	56µM*	2	-14%	-14%	6.7µM*	19*	8.9µM*	23%	20%
O=C(NCc1cccnc1)/C(=C\c1ccc(-c2ccc(Br)cc2)o1)S(=O)(=O)c1ccccc1	40µM*	4	8%	?	?	34*	?	5.8µM*	21µM*
O=C(/C=C/c1ccncc1)c1ccc2c(c1)OCCO2	28µM*	1	9%	-1%	-24%	27*	?	1%	-7%
CCCN1CNc2c(c(=O)[nH]c(=S)n2CCc2ccccc2Cl)C1	-21%	nt	nt	nt	nt	nt	nt	nt	nt
CCCC[C@@H]1C(=O)N2N=Cc3cscc3[C@H]2N2N=Cc3cscc3[C@@H]12	nt	-4	nt	nt	nt	nt	nt	nt	nt
C[C@@H](/C=C/C(=O)OC(C)(C)C)Sc1ccc(C(C)(C)C)cc1	nt	-2	nt	nt	nt	nt	nt	nt	nt
Cc1cccc(OCCn2c(CCNC(=O)C3CCCCC3)nc3ccccc32)c1	-7%	nt	nt	nt	nt	nt	nt	nt	nt
N[C@@H](Cc1cc(CP(=O)(O)O)cc(-c2ccccc2Cl)c1)C(=O)O	-19%	nt	nt	-26%	nt	nt	nt	nt	nt
COC(=O)[C@]1(C)CCC[C@@]2(C)C3CC[C@@]4(C)C[C@]3(CCC21)CC(=O)N4 (some centres undefined)	-18%	0	8%	-7%	-8%	nt	nt	nt	nt
Cc1cc(S(=O)(=O)c2ccc([N+](=O)[O-])cn2)ccc1Br	?	0	-1%	nt	?	2.2*	2.5µM*	7.3µM*	?
Cc1cccc2c1N(CCCOc1ccccc1)C(=O)C2=O	50µM*	31	10%	-8%	?	19*	?	-10%	10%
CCCCCCCCN1C(=O)[C@@H](CC(=O)N2CCSCC2)C[C@@]2(C(=O)OC)C1=C[C@H](C(C)C)O[C@@H]2C1CC1	nt	-3	nt	nt	nt	nt	nt	nt	nt
CCOC(=O)N1CCN(CCC(=O)c2ccc(Cl)cc2)CC1	35µM*	29	7%	0%	12µM*	12*	11µM*	?	?
CC[C@@]1(c2ccccc2)NC(=O)NC1=O	1%	nt	nt	41%	nt	nt	nt	nt	nt
SMILES	VDR inh	PI4K2A inh	GLS inhibitor	KAT2A inh	PLK1 PBD inh	VDR inh confirm	VDR FP fluor	VDR bla reporter	VDR cytotox	others
COc1cc(/C=C/C(=O)c2cccc([N+](=O)[O-])c2)cc(OC)c1OC	?	-7	-12%	-14%	?	2.2*	2.5µM*	?	?
O=C(CSc1nnc(-c2cccs2)o1)c1cccc([N+](=O)[O-])c1	nt	6	nt	nt	nt	nt	nt	nt	nt
Cc1cc(C)nc(S/C=C/C(=O)c2ccccc2F)n1	?	-12	-4%	-11%	4.7µM*	2*	1.6µM*	16µM*	17µM*
COc1cc(/C=C2\C(=O)ON=C2c2ccccc2)cc(Br)c1O	25µM*	6	42%	4%	?	3.8*	175%	?	-21%
O=c1[nH]c(/C=C/c2ccccc2)c([N+](=O)[O-])c(=O)[nH]1	22µM*	-18	0%	-24%	-21%	24*	?	2%	26%
CC1CC=CC2C1C(=O)N(Cc1ccccc1)C2c1ccc2ccccc2c1C=Cc1ccccc1 (centres undefined)	-5%	nt	nt	nt	nt	nt	nt	nt	nt
